Among the data in ChEMBL document CHEMBL4513216, “Probing the Open Global Health Chemical Diversity Library for Multistage-Active Starting Points for Next-Generation Antimalarials” (ACS Infect Dis, 2020) are INHIBITION values, retold here.

In all, about 69,000 compounds went through this assay and about 8,600 (12%) showed an effect of 50% or more. Only a selection was taken, and strong results are over-represented in it overall.

The assay concerns Plasmodium berghei. Put plainly: Screen against P. berghei liver stage (PbLuc), transformed with Luciferase, at 10uM. Conditions: tested at 10 uM. Format: functional, HepG2.
Take `CCOc1ccc2[nH]c(=O)c(CN3CCC(N4CCCC4)CC3)cc2c1`: the INHIBITION worked out at -1.54%.

`CC(NC(=O)c1cc2n(n1)CCCN(C(C)C)C2)c1cn2ccsc2n1` (stereo not given): the INHIBITION is -59.5%.

Turning to `Cc1ccc(NC(=O)N2CCCC2)c(OCC2CCCO2)c1` (stereo not given), the INHIBITION is recorded as -8.11%.

On to `COc1ccc2c(c1)OCC(CNC(=O)NC(C)(C)C)C2` (stereo not given), for which the INHIBITION was 31%.

`COc1cccc2c1OCC(NCc1cnn(-c3ccccc3F)c1)C2` (stereo not given): the INHIBITION was 53.8%.

Consider `CC(=O)c1c(O)n(C)c2ccc(F)cc12`, for which the INHIBITION was determined as 5.75%.

Consider `CCOCC1CN(C(=O)c2cscn2)Cc2cn(C)nc21` (stereo not given), for which the INHIBITION was 17.1%.

In the case of `CC(NCc1ccccc1Cl)c1ccc(OCC(=O)NC2CC2)cc1` (stereo not given), the INHIBITION is given as 48.2%.

As for `Cc1cccc(=O)n1CCC(=O)N1CC[C@](C)(O)[C@H](C)C1`, the INHIBITION was found to be 51.3%.

`COc1ncccc1NC(=O)NC(CCCO)c1ccccc1` (stereo not given): the INHIBITION is on record as 25.4%.

As for `Cc1cnn(C2CCCN(C(=O)CCc3c(C)noc3C)C2)c1` (stereo not given), the INHIBITION is given as 16.8%.

With `CN(C)S(=O)(=O)N1CCCC(c2ccncn2)C1` (stereo not given), the INHIBITION stood at 25.6%.

For the compound `CCC(C(=O)NC1(CN2CCOCC2)CCCC1)n1cccn1` (stereo not given), the INHIBITION is 30.9%.

With `CC(C)CN1CC(O)CN(S(=O)(=O)c2ccc(F)cc2)CC1=O` (stereo not given), the INHIBITION was 34.3%.

For the compound `Cc1cc(-c2cnc(N3CCN(C)CC3)nc2C(C)C)on1`, the INHIBITION stood at 47.95%.

As for `CCCNS(=O)(=O)c1ccc2[nH]c(=O)cc(C)c2c1`, the INHIBITION was 14.3%.

As to `CN(Cc1ccco1)C(=O)[C@H]1CSCN1C(=O)OC(C)(C)C`, the INHIBITION was 29.6%.

As for `Cc1nc(C)c(C(=O)NCCNc2ncccc2C#N)s1`, the INHIBITION worked out at 13.3%.

As for `Cc1ccoc1C(=O)N1CCn2cc(CN3CCCC3)nc2C1`, the INHIBITION was 28.7%.

For the compound `Nc1nccnc1C1CN(C(=O)COc2cccnc2)CCO1` (stereo not given), the INHIBITION came to -50.3%.

Regarding `Cc1sc2nc(C(F)(F)F)nc(N3CCN(C)CC3)c2c1C`, the INHIBITION turned out to be 65.8%.

In the case of `Cc1nc(CN2CCCC2Cn2ccnc2C(C)C)nc2ccccc12` (stereo not given), the INHIBITION was 30.4%.

In the case of `COC1(CNC(=O)c2ccc3nsnc3c2)CCSC1` (stereo not given), the INHIBITION came to -3.83%.

Turning to `COc1ccc(-c2cnc(CN3CCCC3Cn3cccn3)o2)cc1` (stereo not given), the INHIBITION is -21.8%.

Take `CN(C)C(=O)CN1C(=O)CCC12CCN(Cc1ccsc1)CC2`: the INHIBITION is 17.4%.

`CC(C)(C)OC(=O)NC(C)(C(N)=O)c1cccc(Cl)c1` (stereo not given): the INHIBITION is 65.6%.

With `O=C(NCc1ccc(C(=O)N2CCCC2)cc1)c1cn2c(n1)CNCC2`, the INHIBITION is on record as 16.1%.

`CCc1nn2c(=N)c(C#N)n[nH]c2c1-c1ccc(OC)cc1`: the INHIBITION is 22.9%.

As for `CN(Cc1cncnc1)[C@H]1CN(C(=O)c2ccc[nH]2)[C@@H]2CCCO[C@@H]21`, the INHIBITION turned out to be 58.4%.

For the compound `CN1CCOC(CNC(=O)C2(c3ccccc3)CCC2)C1` (stereo not given), the INHIBITION is on record as 57.4%.

Consider `CCOCCN1CCN(CC(=O)N2CCC2)CC1CC` (stereo not given), for which the INHIBITION turned out to be -20.2%.

With `COc1cc(-c2cnnc(NCCSC)n2)cc(OC)c1OC`, the INHIBITION worked out at 52.2%.

With `COc1ccccc1CN(C)C(=O)CN1C(=O)OC[C@@H]1c1ccccc1`, the INHIBITION is 28.5%.

With `Cc1cnccc1CN(C)C(=O)C(C)(C)NC(=O)c1cccs1`, the INHIBITION came out at 37.9%.

Regarding `CC1=Nc2c(c(O)nn2C(C)C)C(c2cn(C)nc2C)S1` (stereo not given), the INHIBITION is 33.3%.

As to `Cc1ccc(NC(=O)C2CSCN2C(=O)c2cnsn2)c(C)c1` (stereo not given), the INHIBITION was -50.6%.

For the compound `Cc1ccc(N2CC[C@@H]3[C@@H]2CCN3C(=O)c2cscn2)nn1`, the INHIBITION is listed as 18.5%.

On to `Cc1csc(CCNC(=O)N2CCC(n3cccc3)CC2)n1`, for which the INHIBITION is on record as -6.04%.

Take `Cc1nc[nH]c1-c1nccn1-c1ccc(C(N)=O)c(N2CCCC2)c1`: the INHIBITION came to 50.5%.

On to `Cc1nc(Nc2ncccn2)cc(C2CCCN2C)n1` (stereo not given), for which the INHIBITION amounted to 0.301%.

`Oc1ccc(-c2c(-c3ccccc3)ncn2C[C@H]2CCCN2)cc1`: the INHIBITION was -9.17%.

For `Cc1noc(CN2CCCC2c2noc(C3CC3)n2)n1` (stereo not given), the INHIBITION was 38.5%.

As to `Cc1cccn2c(=O)cc(CSCC(=O)Nc3nnc(C(C)C)s3)nc12`, the INHIBITION was 14.7%.

Consider `O=C(c1cnc(NCc2sccc2Br)c(Cl)c1)N1CCCCC1`, for which the INHIBITION is 24.2%.

Consider `Cc1nc(COC[C@@]23CCC[C@@H]2CN(CC2CCOCC2)C3)cs1`, for which the INHIBITION is on record as -5.63%.

For `COCCCNC(=O)Nc1ccc(F)c(C(N)=O)c1`, the INHIBITION was -23.9%.

`Cc1nnc(C(C)Nc2cccc(COCCc3ccccc3)c2)o1` (stereo not given): the INHIBITION stood at 19.7%.

In the case of `CC(C)N(CCO)C(=O)C1CCC(=O)N(CCc2cccc(F)c2)C1` (stereo not given), the INHIBITION came to 56.6%.

`O=C(c1cc(=O)n(-c2ccccc2)[nH]1)N1CCOC(C(F)(F)F)C1` (stereo not given): the INHIBITION was 63.6%.

In the case of `OC(CN(Cc1ccccc1)Cc1cscn1)c1cccs1` (stereo not given), the INHIBITION was 9.72%.

As for `N#CC1COCCN1C(=O)c1ccc2[nH]cnc2c1` (stereo not given), the INHIBITION was -13.9%.

On to `CN1CC(=O)N(c2cccc(F)c2)CC12CCN(Cc1ccncc1)C2` (stereo not given), for which the INHIBITION was -17.1%.

As to `CNC(=O)[C@@H]1C[C@H](n2cc(-c3ccc(CN4CC=CC4)cc3)nn2)CN1`, the INHIBITION amounted to 41.2%.

For `CN1CC(c2ccccc2)CC12CCN(C(=O)c1ccncc1)CC2` (stereo not given), the INHIBITION is recorded as 7.6%.

Consider `CC(=O)N1CCN(C(=O)C2CCN(c3cccnn3)C2)CC1` (stereo not given), for which the INHIBITION is -8.12%.

In the case of `O=C(NCCS(=O)(=O)N1CCc2ccccc21)c1c(O)cc(F)cc1F`, the INHIBITION is on record as 42%.

As for `O=C(c1cnoc1)N1CCC[C@]2(C[C@H](Oc3ncccc3F)CO2)C1`, the INHIBITION amounted to -28.2%.

As for `c1ccc(NCCn2cc(C3CCCNC3)nn2)cc1` (stereo not given), the INHIBITION was determined as 56.6%.

On to `O=C(Nc1ccc(Br)cc1F)c1cc(CN2CCOCC2)on1`, for which the INHIBITION was determined as -43.7%.

`COc1ccc(S(=O)(=O)N[C@H]2CN(C(C)=O)C[C@@H]2C2CC2)cc1C`: the INHIBITION is reported as 9.63%.

As to `CN1CCCN(c2nc(C3CC3)ns2)CC1`, the INHIBITION came to -31.5%.

For `O=C1CC[C@H]2[C@H](CCN2C(=O)C2CCOC2)N1Cc1ccncc1` (stereo not given in full), the INHIBITION amounted to 54.7%.

For the compound `CC(C)N(CCCNC(=O)C1CC1)S(C)(=O)=O`, the INHIBITION is 5.91%.

Consider `NCc1n[nH]c(-c2ccc(Br)cc2)n1`, for which the INHIBITION amounted to -34.4%.

Take `CCC(C)NC(=O)CS(=O)(=O)Cc1nc(-c2cccs2)no1` (stereo not given): the INHIBITION is 46.4%.

Consider `Cc1ncc2c(c1-c1noc(-c3cscn3)n1)CCNC2`, for which the INHIBITION stood at 58.8%.

Take `COc1ncccc1C1CC(=O)Nc2cc(NS(C)(=O)=O)ccc21` (stereo not given): the INHIBITION was 10.1%.

As to `COc1ccc(C2=Nn3c(CCN)nnc3-c3ccccc3C2)cc1`, the INHIBITION came out at 21.7%.

Take `COc1cc(C)c(-c2ccc(F)c3c2OC(CN)C3)cc1C` (stereo not given): the INHIBITION was found to be 55.1%.

Take `CCS(=O)(=O)N1CCN(C(=O)c2cnc3[nH]nc(C)c3c2)CC1`: the INHIBITION stood at -35.2%.

For the compound `Cc1ccc(C(=O)N2CC[C@]3(C[C@@H](OCc4ccccn4)CO3)C2)nc1`, the INHIBITION came to 35.7%.

Take `Cc1ocnc1C(=O)N(C)[C@@H]1CCC[C@@H](N2CCCC2)[C@@H]1O`: the INHIBITION was determined as 39.3%.

Take `Cc1ccc(NC2CCN(C(=O)CCCn3ccnc3C)CC2)nn1`: the INHIBITION was 8.64%.

Consider `CC(C)c1cc(NCc2csc(C(C)C)n2)nc(N)n1`, for which the INHIBITION is on record as 58%.

As to `Cn1ccc(C(=O)NCc2ccc(CN3CCCC3)cc2)cc1=O`, the INHIBITION came out at -2.19%.
